The campaign covered roughly 390,000 compounds. About 2,600 (0.67%) were called active. For the sample, actives were picked, then their nearest neighbours and some compounds at random. Unmarked numbers belong to inactive results.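 Rule for the calls: active = mean inhibition of replicates at least 50% and at least half of replicates each reaching 50%; inconclusive = half or more replicates reach 50% but mean below 50%; inactive = the rest.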

The assay addresses Transforming acidic coiled-coil-containing protein 3 (Homo sapiens) (UniProt Q9Y6A5). Briefly: inhibitors of ARNT PAS-B binding to TACC3 – biochemical, AlphaScreen, single concentration, primary screen (AID 623870).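 Note: 0% = complete ARNT plus TACC3 wells and 100% = ARNT alone without TACC3.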 The note with it: AlphaScreen His-ARNT PAS-B/GST-TACC3 binding, luminescence; at 9.99 µM; stronger effect = higher value; TACC3 fragment carries E629A point mutation.
In general, inhibition refers to the relative decrease from the control value, in per cent. Regarding `CCN(CC)c1ccc(/C=N/NC(=O)CNC(=O)c2cccs2)cc1`, the inhibition was -3.55%. Regarding `C[C@@H]1CN([C@H](C)CO)C(=O)c2cc(NC(=O)Cc3cn(C)c4ccccc34)ccc2O[C@@H]1CN(C)S(=O)(=O)c1cccs1`, the inhibition is -11.1%. On to `C=CCOc1ccc(/C=N/NC(=O)C(C)Sc2ccccn2)cc1OCC` (stereo unspecified), for which the inhibition was 14.2%.

As for `CCOC(=O)N1CCN(C(c2cccnc2)c2ccc3cccnc3c2O)CC1` (stereo unspecified), the inhibition was 61.4% (active). On to `COc1cc(CNCc2ccc(OC)c3ccccc23)cc(OC)c1OC`, for which the inhibition is 4.98%. For `CCN(CC)c1ccc(/C=N/NC(=O)c2cnccn2)c(O)c1` the value was 53.5% (active); for `CCCN1[C@@H]2c3ccc(-c4ccccc4OC)c(=O)n3C[C@H]1[C@H](CO)[C@H]2C(=O)NCc1ccccn1`, -0.436%. As to `O=C(OCC(=O)c1cccs1)c1ccc([N+](=O)[O-])o1`, the inhibition is -2.19%. Turning to `Cc1ccc(Oc2ccc3c(c2)C(=O)N(c2cccc4cccnc24)C3=O)cc1`, the inhibition is 1.71%.

For the compound `O=C(C[C@H]1CC[C@@H](NC(=O)Cc2cccnc2)[C@H](CO)O1)Nc1ccc(-c2ccccc2)cc1`, the inhibition was -7.46%. Under `O=c1cc(CCl)nc2scc(-c3ccccc3)n12` stands -9.12%; under `C[C@H](CO)N1C[C@H](C)[C@@H](CN(C)C(=O)C2CCCCC2)Oc2cc(C3=CCCC3)ccc2S1(=O)=O`, 5.91%; under `OCCn1c(-c2ccccc2)csc1=Nc1ccccc1`, 51% (active). On to `Cc1ccc(NC(=O)C2CC2c2ccccc2)cc1` (stereo unspecified), for which the inhibition is -4.03%. For `CO[C@H]1CN(C)C(=O)c2ccc(NC(=O)C3CC3)cc2OC[C@H](C)N(CCc2ccccc2)C[C@H]1C` the value was -7.12%; for `Cc1[nH]n(-c2cccc(Cl)c2)c(=O)c1/C=N/n1c(C)nc2ccccc2c1=O`, 46.7% (active); for `Cc1nn(C)cc1/C=C1\CCC/C(=C\c2cn(C)nc2C)C1=O`, 2.65%.

With `COc1ccccc1NC(=O)N[C@H]1CC[C@H](CCNC(=O)Cc2ccccn2)O[C@@H]1CO`, the inhibition was 6.44%. Turning to `COc1cccc(N(CC(=O)N2CCc3ccccc3C2)S(C)(=O)=O)c1`, the inhibition is 1.07%. In the case of `C[C@@H]1CN([C@H](C)CO)C(=O)c2cc(NC(=O)Nc3ccccc3)ccc2O[C@@H](C)CCCCO[C@@H]1CN(C)S(=O)(=O)c1ccc(F)cc1`, the inhibition is -3.52%. Regarding `CN(C)C(=O)c1cccc(-c2ccc3c(c2)[C@H]2[C@H](CCN2C(=O)Cc2ccccc2)[C@H](CO)N3)c1`, the inhibition is -7.24%.

The values are drawn from PubChem BioAssay AID623870 (Broad Institute, 2012).
